Inconclusive results are not listed. Active and inactive are the calls of the source. The calls were made as follows: active = hit-call score of the fitted dose curve at least 0.9, where 1 is the maximum; inconclusive = response in the unintended direction; inactive = score below 0.9.

Sequence of chimpanzee Androgen Receptor (AR), AR (gene 747460) (O97775 whole entry, looked up): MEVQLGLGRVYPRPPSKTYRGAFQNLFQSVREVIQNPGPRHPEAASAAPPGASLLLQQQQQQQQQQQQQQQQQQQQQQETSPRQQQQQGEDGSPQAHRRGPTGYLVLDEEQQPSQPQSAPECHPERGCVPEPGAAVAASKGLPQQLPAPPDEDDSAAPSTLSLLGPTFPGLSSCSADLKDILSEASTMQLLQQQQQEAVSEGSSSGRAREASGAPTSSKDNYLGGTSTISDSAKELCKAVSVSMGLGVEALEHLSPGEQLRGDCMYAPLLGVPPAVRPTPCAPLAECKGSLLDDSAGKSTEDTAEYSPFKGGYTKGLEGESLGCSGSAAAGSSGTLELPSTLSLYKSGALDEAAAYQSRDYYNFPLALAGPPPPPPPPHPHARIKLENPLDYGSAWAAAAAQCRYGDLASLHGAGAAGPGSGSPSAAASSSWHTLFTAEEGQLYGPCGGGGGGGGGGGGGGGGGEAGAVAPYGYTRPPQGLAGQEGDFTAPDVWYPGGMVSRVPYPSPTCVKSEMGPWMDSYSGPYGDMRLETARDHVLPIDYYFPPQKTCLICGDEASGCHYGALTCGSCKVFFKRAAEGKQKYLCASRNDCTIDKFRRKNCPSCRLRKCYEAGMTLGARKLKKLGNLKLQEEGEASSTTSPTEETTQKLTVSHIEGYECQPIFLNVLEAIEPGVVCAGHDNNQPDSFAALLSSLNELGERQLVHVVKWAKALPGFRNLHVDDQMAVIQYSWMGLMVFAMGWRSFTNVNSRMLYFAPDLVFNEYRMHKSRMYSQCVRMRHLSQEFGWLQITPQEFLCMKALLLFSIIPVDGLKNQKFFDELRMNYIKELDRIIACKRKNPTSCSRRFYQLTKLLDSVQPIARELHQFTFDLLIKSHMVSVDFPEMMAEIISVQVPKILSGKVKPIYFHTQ
Sequence of Estrogen receptor (Homo sapiens) (P03372 whole entry, looked up, the tested form may be a part): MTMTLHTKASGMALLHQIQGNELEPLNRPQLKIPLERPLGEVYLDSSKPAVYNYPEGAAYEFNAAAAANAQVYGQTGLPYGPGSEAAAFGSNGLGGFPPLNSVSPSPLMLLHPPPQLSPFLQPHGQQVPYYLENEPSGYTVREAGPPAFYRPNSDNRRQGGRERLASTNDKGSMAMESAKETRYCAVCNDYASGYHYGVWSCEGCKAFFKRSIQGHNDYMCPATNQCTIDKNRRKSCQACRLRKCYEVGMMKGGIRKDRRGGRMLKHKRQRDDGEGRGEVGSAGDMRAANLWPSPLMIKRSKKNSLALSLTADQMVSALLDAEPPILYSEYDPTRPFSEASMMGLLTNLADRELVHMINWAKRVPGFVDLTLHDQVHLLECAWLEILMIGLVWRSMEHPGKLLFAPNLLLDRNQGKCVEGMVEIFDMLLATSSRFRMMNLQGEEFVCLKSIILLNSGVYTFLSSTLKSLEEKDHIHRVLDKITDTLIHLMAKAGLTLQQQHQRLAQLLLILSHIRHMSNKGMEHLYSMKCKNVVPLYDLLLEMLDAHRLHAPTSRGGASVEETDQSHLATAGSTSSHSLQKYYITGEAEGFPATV
Sequence of human Constitutive Androstane Receptor (CAR), NR1I3 (gene 9970) (Q14994 whole entry, looked up): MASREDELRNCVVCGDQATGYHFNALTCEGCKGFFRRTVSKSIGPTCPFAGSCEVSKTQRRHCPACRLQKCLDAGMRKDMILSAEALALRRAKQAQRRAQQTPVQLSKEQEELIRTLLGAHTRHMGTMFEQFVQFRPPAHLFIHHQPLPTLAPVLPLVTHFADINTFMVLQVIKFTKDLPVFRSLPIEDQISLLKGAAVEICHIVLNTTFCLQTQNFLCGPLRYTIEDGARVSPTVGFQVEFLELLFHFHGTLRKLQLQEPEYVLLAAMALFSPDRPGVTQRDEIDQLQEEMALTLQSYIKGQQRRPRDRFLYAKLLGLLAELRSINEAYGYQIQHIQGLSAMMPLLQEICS
Sequence of bovine Estrogen Receptor (ER), ESR1 (gene 407238) (P49884 whole entry, looked up): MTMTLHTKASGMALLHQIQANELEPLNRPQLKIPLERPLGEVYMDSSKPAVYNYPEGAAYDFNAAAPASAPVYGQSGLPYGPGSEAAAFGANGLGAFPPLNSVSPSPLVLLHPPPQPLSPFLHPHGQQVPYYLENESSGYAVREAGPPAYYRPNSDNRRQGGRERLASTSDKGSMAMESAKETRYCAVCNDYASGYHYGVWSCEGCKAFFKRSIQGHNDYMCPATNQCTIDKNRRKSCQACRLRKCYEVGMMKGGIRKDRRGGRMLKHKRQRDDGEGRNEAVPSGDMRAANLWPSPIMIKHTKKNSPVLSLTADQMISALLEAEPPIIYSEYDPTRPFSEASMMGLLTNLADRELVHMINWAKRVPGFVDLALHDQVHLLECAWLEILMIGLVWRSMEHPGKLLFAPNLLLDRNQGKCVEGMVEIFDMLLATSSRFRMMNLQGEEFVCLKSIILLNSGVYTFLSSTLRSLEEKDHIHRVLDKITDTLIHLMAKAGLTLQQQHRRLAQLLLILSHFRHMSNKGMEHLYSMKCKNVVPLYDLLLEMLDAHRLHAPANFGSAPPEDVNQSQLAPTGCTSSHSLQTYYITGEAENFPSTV

One experiment concerns the target human Constitutive Androstane Receptor (CAR), NR1I3 (gene 9970) (UniProt Q14994). The experiment can be described thus: NVS_NR_hCAR_Antagonist: NovaScreen (NVS) Nuclear Receptor Binding Assay for human Constitutive Androstane Receptor Antagonism (CAR) (AID 2283344). In a few lines: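 Single 25 uM duplicate primary screen, with concentration-series follow-up on actives. Cell-free binding format run in antagonist mode, TR-FRET signal taken 1 h post-dose; activity is signal loss relative to DMSO.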
`CCCCc1ccc2c(n1)[C@@H](c1ccc(OC)cc1C[C@H](C)C(=O)O)[C@H](C(=O)O)[C@H]2c1ccc2c(c1)OCO2`: the outcome was inactive.

Consider `CCCCCCCCCCCC(=O)OC`, for which the outcome was inactive.

With `O=C(OCCCCCOC(=O)c1ccccc1)c1ccccc1`, the compound was called inactive.

For the compound `COc1cc(-c2nc(NC(=O)c3cc4cc(C)cc(C)c4n3CC(=O)O)sc2CCC2CCCCC2)c(OC)cc1Cl`, the half-maximal activity concentration (AC50) was 3.54 µM (active).

A further experiment addresses bovine Estrogen Receptor (ER), ESR1 (gene 407238) (UniProt P49884). The experiment can be described thus: NVS_NR_bER: NovaScreen (NVS) Nuclear Receptor Binding Assay for bovine Estrogen Receptor (ER) (AID 2283345).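 Also: actives lower the bound radioligand count which means they displace the ER ligand.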 In short, it runs like this: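 Cell-free radioligand binding with receptor from bovine uterine membranes, read by scintillation counting 18 h after dosing. Loss of specific binding was scored against DMSO; primary screen at 25 uM in duplicate, actives then run as concentration series.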
Regarding `CCCCCCCCCCCCCCCCCC(=O)O`, the outcome was inactive.

As to `O=C(O)Cc1ccccc1Nc1c(Cl)cccc1Cl`, the compound was called inactive.

On to `Cc1ccc(Cl)cc1`, for which the compound was called inactive.

For the compound `CCCc1cc(=O)[nH]c(=S)[nH]1`, the AC50 was 25 µM (active).

For the compound `COc1ccc2c(c1)c(CC(=O)O)c(C)n2C(=O)c1ccc(Cl)cc1`, the outcome was inactive.

With `COC(=O)c1ccc(O)cc1`, the outcome was inactive.

Take `Oc1ccc2ccccc2c1N=Nc1ccccc1`: the call was inactive.

On to `CN[C@H]1CC[C@@H](c2ccc(Cl)c(Cl)c2)c2ccc(S(N)(=O)=O)cc21`, for which the compound was called inactive.

Take `COc1cc(-c2nc(NC(=O)c3cc4cc(C)cc(C)c4n3CC(=O)O)sc2CCC2CCCCC2)c(OC)cc1Cl`: the compound was classed as inactive.

Regarding `CNCc1cc(F)ccc1Oc1ccc(Cl)c(Cl)c1`, the compound was called inactive.

In a further experiment the target is chimpanzee Androgen Receptor (AR), AR (gene 747460) (UniProt O97775). Briefly: NVS_NR_cAR: NovaScreen (NVS) Nuclear Receptor Binding Assay for chimpanzee Androgen Receptor (AR) (AID 2283346).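 Also: radioligand displacement from AR measured by scintillation counting in a cell-free assay; a loss of bound radioligand signal versus DMSO counts as binding.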 In short, it runs like this:
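Cell-free competition binding with insect-cell (Sf9/Sf21) extracted chimpanzee AR; scintillation signal from lysate at 72 h. Screened in duplicate at 25 uM, then concentration-response for actives; fitting relative to DMSO.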
With `C[C@]12C=CC(=O)C=C1CC[C@@H]1[C@@H]2C(=O)C[C@@]2(C)[C@H]1CC[C@]2(O)C(=O)CO`, the half-maximal activity concentration (AC50) was 14.8 µM (active).

As for `C=CCc1ccc(O)c(OC)c1`, the AC50 is 21 µM (active).

Turning to `CCNc1cccc(C)c1`, the compound was classed as inactive.

As for `Cc1cc(NC(=O)C(=O)O)cc(C)c1Oc1ccc(O)c2c1CCC2`, the compound was classed as inactive.

As to `CNCc1cc(F)ccc1Oc1ccc(Cl)c(Cl)c1`, the half-maximal activity concentration (AC50) was 16.6 µM (active).

Another experiment concerns the target Estrogen receptor (Homo sapiens) (UniProt P03372). The experiment can be described thus: OT_ER_ERaERa_1440: Odyssey Thera (OT) 24-hour HEK293T Protein-Complementation Assay for Estrogen Receptor-alpha/-alpha Homodimer (AID 2283349).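 Also: hits raise fluorescence above DMSO for agonists and antagonists alike.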 In a few lines: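 HEK293T, stable ERα LBD (aa 310-547) homodimer PCA; 24 h compound exposure; mean fluorescence intensity (nuclear for agonists, nuclear plus cytoplasmic for antagonists) vs vehicle; positive fitting direction, DMSO baseline.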
Take `c1cc(-c2ccncc2)ccn1`: the result was inactive.

`CCCCCCCCCCCCCCCCCC(=O)O`: the result was inactive.

Consider `CC(CO)OC(C)CO` (stereo not drawn) (tested in a mixture with another compound), for which the outcome was inactive.

Regarding `CCCCc1ccc2c(n1)[C@@H](c1ccc(OC)cc1C[C@H](C)C(=O)O)[C@H](C(=O)O)[C@H]2c1ccc2c(c1)OCO2`, the call was inactive.

Take `O=C(O)Cc1ccccc1Nc1c(Cl)cccc1Cl`: the call was inactive.

As for `Cc1ccc(Cl)cc1`, the outcome was inactive.

For `CC1(C)CC(N=C=O)CC(C)(CN=C=O)C1` (stereo not drawn), the compound was classed as inactive.

Take `CC(=O)C(C)=CC1C(C)=CCCC1(C)C` (stereo not drawn): the compound was called inactive.

As for `CCCc1cc(=O)[nH]c(=S)[nH]1`, the result was inactive.

Regarding `Cc1ccc2ncccc2c1`, the call was inactive.

As for `Cc1ccc(C)c(O)c1C`, the call was inactive.

Consider `CC(=O)OC/C=C(\C)CCC=C(C)C`, for which the result was inactive.

For `O=[N+]([O-])C(CO)(CO)CO`, the compound was classed as inactive.

`NCCO`: the compound was called inactive.

On to `COc1ccc2c(c1)c(CC(=O)O)c(C)n2C(=O)c1ccc(Cl)cc1`, for which the call was inactive.

With `Cc1cc(=O)[nH]c(=S)[nH]1`, the outcome was inactive.

On to `COC(=O)c1ccc(O)cc1`, for which the result was inactive.

As for `OC[C@@H](O)[C@@H](O)[C@H](O)[C@H](O)CO`, the outcome was inactive.

As for `C[C@]12C=CC(=O)C=C1CC[C@@H]1[C@@H]2C(=O)C[C@@]2(C)[C@H]1CC[C@]2(O)C(=O)CO`, the compound was called inactive.

Consider `C=CCc1ccc(O)c(OC)c1`, for which the compound was classed as inactive.

`CCNc1cccc(C)c1`: the compound was classed as inactive.

Consider `CCCCCCCCCCCC(=O)OC`, for which the outcome was inactive.

Turning to `Oc1ccc2ccccc2c1N=Nc1ccccc1`, the outcome was inactive.

In the case of `O=C(OCCCCCOC(=O)c1ccccc1)c1ccccc1`, the outcome was inactive.

For `CN[C@H]1CC[C@@H](c2ccc(Cl)c(Cl)c2)c2ccc(S(N)(=O)=O)cc21`, the result was inactive.

As for `CC1(C)NC(=O)NC1=O`, the compound was classed as inactive.

Regarding `COc1cc(-c2nc(NC(=O)c3cc4cc(C)cc(C)c4n3CC(=O)O)sc2CCC2CCCCC2)c(OC)cc1Cl`, the compound was classed as inactive.

Regarding `Cc1cc(NC(=O)C(=O)O)cc(C)c1Oc1ccc(O)c2c1CCC2`, the call was inactive.

Regarding `CNCc1cc(F)ccc1Oc1ccc(Cl)c(Cl)c1`, the compound was classed as inactive.

The record behind these values is PubChem BioAssay (EPA / NIEHS).
